# According to PubChem BioAssay (NCI):
# Compounds without any hit were thinned out: in the full panel of roughly 83,000, 20% have a hit.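 Plates (96-well) were seeded with cells, treated with compound at one concentration, and incubated for 48 hours before percent growth was determined.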 Active and inactive are the calls of the source. How the source made its calls: active means growth percent below 10; inactive means the rest.
# Tested on: MALME-3M melanoma
# Assay: NCI-60 one-dose screen, 48 h (100 = growth as untreated, 0 = no growth, -100 = all killed)
# Details: 10 µM unless noted
row,Structure (SMILES),growth
1,COC(=O)[C@]12CCC(C)(C)C[C@H]1C1=CC[C@@H]3[C@@]4(C)C/C(=C/c5cccnc5)C(=O)C(C)(C)[C@@H]4CC[C@@]3(C)[C@]1(C)CC2,-79.7% [100 µM] (active)
2,CC(C)[C@H]1COC(=O)N1[C@@H]1C(=O)N([C@@H](CCC(=O)N2CCN(C3CCCC3)CC2)C(=O)N[C@@H]2CCCc3ccccc32)[C@@H]1/C=C/c1cccc(Cl)c1,82.3% (inactive)
3,CCN=Cc1c(O)c(O)c(C(C)C)c2cc(C)c(-c3c(C)cc4c(C(C)C)c(O)c(O)c(C=NCC)c4c3O)c(O)c12,75.1% (inactive)
4,O=c1cc(-c2ccccc2)oc2c(O)c(O)ccc12,87.2% (inactive)
5,COc1ccc(C2NC(=O)C(C#N)c3c2sc2c(F)cccc32)cc1 (centres undefined),47.2% (inactive)
6,COc1cc(-c2nc(SCCC(C)C)nc(Nc3ccccc3)c2C#N)cc(OC)c1OC,104% (inactive)
7,O=C(N/N=C\c1cc(Cl)ccc1O)N/N=C/c1cc(Cl)ccc1O,74.1% (inactive)
8,Cc1ccc(S(=O)(=O)Oc2ccc([N+](=O)[O-])cc2[N+](=O)[O-])cc1,63.6% (inactive)
9,COCCCNc1nc(NC(=O)c2cc(OC)cc(OC)c2)cc(-c2cccnc2)n1,112% (inactive)
10,CC1(C)CC[C@]2(C(=O)O)CC[C@]3(C)C(=CC[C@@H]4[C@@]5(C)C/C(=C/c6ccco6)C(=O)C(C)(C)[C@@H]5CC[C@]43C)[C@@H]2C1,-80.7% [100 µM] (active)
11,O=C(N=c1n(-c2ccccc2)nc2n1CCN2C1=NCCN1)c1ccc(Cl)cc1,91.3% (inactive)

# Tested on: MDA-MB-231 breast
# Assay: as above
# Details: 10 µM unless noted
row,Structure (SMILES),growth
1,CC1=CCc2ccccc21,94.5% (inactive)
2,O=C1Nc2ccccc2/C1=C/C(=O)c1ccc(N2CCCCC2)cc1,82.1% (inactive)
3,COc1ccc2nc3c(cc2c1)C(=O)CC(c1ccccc1)C3 (centres undefined),54.6% (inactive)
4,Oc1ccc(N=Nc2nccs2)c(O)c1,54.9% (inactive)
5,Cc1cc(-c2ccc(N=Nc3c(S(=O)(=O)O)cc4cc(S(=O)(=O)O)cc(N)c4c3O)c(C)c2)ccc1N=Nc1cc(S(=O)(=O)O)c2ccccc2c1O,92.4% (inactive)
6,C#CCNC(=O)CC[C@]1(C)[C@H]2CC[C@@H]3[C@@H]([C@@](C)(O)CCC=C(C)C)CC[C@@]3(C)[C@]2(C)CC[C@H]1C(=C)C,-24.5% [100 µM] (active)
7,CC(=O)Nc1ccc2nc3ccc(NC(C)=O)cc3[n+](-c3ccccc3)c2c1,66.3% (inactive)
8,CCN(CC)CCCCCCNc1cccc2cc(Br)cnc12,67.9% (inactive)
9,COc1ccc(NC(=S)NNc2ccc(-c3ccc(OC)c(OC)c3)nn2)cc1,96.1% (inactive)
10,O=[N+]([O-])c1cc([N+](=O)[O-])c(NN=C(c2ccc(O)cc2)c2ccc(O)cc2)cc1Cl,-70.4% (active)
11,CC(C)C1=NOC(=O)C1=Cc1cn(-c2ccccc2)nc1-c1cccc([N+](=O)[O-])c1,93.1% (inactive)
12,C=C(C)[C@@H]1CC[C@]2(C(=O)NCCNCCNCCN)CC[C@]3(C)[C@H](CC[C@@H]4[C@@]5(C)CC[C@H](O)C(C)(C)[C@@H]5CC[C@]43C)[C@@H]12,-56.9% [100 µM] (active)
13,O=C1COCCN1c1ccc(Nc2nc(Cl)nc(N3CCOCC3)n2)cc1,103% (inactive)
14,Cn1cc(-c2noc(-c3cn(C)c4ncc(F)cc34)n2)c2cc(Br)ccc21,60.8% (inactive)
15,CC1(C)NCCC[C@]2(C)[C@H]3C=CC4=C5C[C@](C)(CO)CC[C@]5(C)CC[C@@]4(C)[C@]3(C)CC[C@@H]12,-94% [100 µM] (active)
16,CCCC(NC(=O)OCc1ccccc1)C(=O)O (centres undefined),75.9% (inactive)
17,CC(C)C1=NOC(=O)C1=Cc1cn(-c2ccccc2)nc1-c1ccc(Cl)cc1,97% (inactive)
18,COc1cc(OC)cc(C(=O)Nc2cc(-c3cccnc3)nc(NCCCN3CCOCC3)n2)c1,79.6% (inactive)
19,Brc1ccc2c(c1)CN(C1CCCCC1)CO2,102% (inactive)

row,Structure (SMILES),growth
1,CC/C=C(\C)C(CCC)(CN=O)C(=O)OCC (centres undefined),94.8% (inactive)
2,O=C(Nc1ccc(F)cc1)c1ccccc1,105% (inactive)
3,O=C(O)c1cccc(CN2CCN(c3cc4c(cc3F)c(=O)c(C(=O)O)cn4C3CC3)CC2)c1O,106% (inactive)
4,COC(=O)c1c(C)[nH]c(/C=C2\N=C(c3ccc[nH]3)C=C2OC)c1C,-40.2% (active)
5,C=CCCC1(C)NC(=O)NC1=O (centres undefined),101% (inactive)
6,O=[N+]([O-])c1cccc(N=NNc2cccc([N+](=O)[O-])c2)c1,78.8% (inactive)
7,Cc1ccc(N)c(O)c1,81.7% (inactive)
8,CCN(CC)c1ccc2cc(NC(=O)OCCNC(=O)CCNC(=O)[C@H](CC(C)C)NC(=O)C(C)(C)NC(=O)C(C)(C)NC(=O)[C@H](CC(C)C)NC(=O)CCNC(=O)C(C)(C)NC(=O)[C@H](CC(C)C)NC(=O)CCNC(=O)[C@@](C)(CC)NC(=O)[C@H](C)NC(=O)CCNC(=O)C(C)(C)NC(=O)[C@H](C)NC(=O)[C@@H]3CCCN3C(=O)[C@@](C)(CC)NC(=O)[C@H](Cc3ccccc3)NC(=O)C3CCCN3C(=O)C(C)(C)NC(=O)C3CCCN3C(=O)C(C)(C)NC(C)=O)c(=O)oc2c1 (some centres undefined),-83.2% (active)
9,COC(=O)[C@]12CCC(C)(C)C[C@H]1C1=CC[C@@H]3[C@@]4(C)C/C(=C/c5cccnc5)C(=O)C(C)(C)[C@@H]4CC[C@@]3(C)[C@]1(C)CC2,-55.7% [100 µM] (active)
10,CC(C)[C@H]1COC(=O)N1[C@@H]1C(=O)N([C@@H](CCC(=O)N2CCN(C3CCCC3)CC2)C(=O)N[C@@H]2CCCc3ccccc32)[C@@H]1/C=C/c1cccc(Cl)c1,44.7% (inactive)
11,CCN=Cc1c(O)c(O)c(C(C)C)c2cc(C)c(-c3c(C)cc4c(C(C)C)c(O)c(O)c(C=NCC)c4c3O)c(O)c12,50.5% (inactive)
12,O=c1cc(-c2ccccc2)oc2c(O)c(O)ccc12,71% (inactive)
13,COc1ccc(C2NC(=O)C(C#N)c3c2sc2c(F)cccc32)cc1 (centres undefined),71.2% (inactive)
14,COc1cc(-c2nc(SCCC(C)C)nc(Nc3ccccc3)c2C#N)cc(OC)c1OC,59.8% (inactive)
15,O=C(N/N=C\c1cc(Cl)ccc1O)N/N=C/c1cc(Cl)ccc1O,48.3% (inactive)
16,Cc1ccc(S(=O)(=O)Oc2ccc([N+](=O)[O-])cc2[N+](=O)[O-])cc1,94.3% (inactive)
17,COCCCNc1nc(NC(=O)c2cc(OC)cc(OC)c2)cc(-c2cccnc2)n1,69.1% (inactive)
18,CC1(C)CC[C@]2(C(=O)O)CC[C@]3(C)C(=CC[C@@H]4[C@@]5(C)C/C(=C/c6ccco6)C(=O)C(C)(C)[C@@H]5CC[C@]43C)[C@@H]2C1,-77.9% [100 µM] (active)
19,O=C(N=c1n(-c2ccccc2)nc2n1CCN2C1=NCCN1)c1ccc(Cl)cc1,69.5% (inactive)
